Here are results for nine compounds from PubChem BioAssay (EPA / NIEHS).

Records with an inconclusive call do not appear. Active and inactive are the calls of the source. The calls were made as follows, unless noted: active = hit-call score of the fitted dose curve at least 0.9, where 1 is the maximum; inactive = score below 0.9.

Test [1] can be described thus: APR_HepG2_CellCycleArrest_1hr: Apredica 1-hour HepG2 Assay for Cell Cycle Arrest (AID 2282666). The conditions noted are these: high-content imaging, actives raise or lower the signal. The essentials:
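HepG2 cells exposed for 1 h to 0.39–200 uM compound (0.5% DMSO). Fixed, Hoechst-stained nuclei imaged by ArrayScan; DNA content quantified by Cell Cycle analysis; bidirectional fit against DMSO.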

Test [2] is described as follows: ACEA_ER_80hr: ACEA Biosciences xCELLigence Real-Time Cell Analysis on Estrogen Receptor Agonism for Proliferation (AID 2282667; active = hit-call score of the fitted dose curve at least 0.9, where 1 is the maximum). The following applies: T47D proliferation, impedance (xCELLigence), 80 h. In outline: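 Real-time impedance growth kinetics of human T-47D breast cells read 80 h after dosing, gain-of-signal fitted relative to DMSO. Compounds: 1:4 serial series, top final concentration 100 uM, n = 2.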

The nature of test [3]: APR_HepG2_MicrotubuleCSK_1hr: Apredica 1-hour HepG2 Assay for Microtubule CSK Stabilty (AID 2282669). The following applies: HepG2 microtubule cytoskeleton imaging, actives raise or lower the signal. The essentials: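 HepG2 cells exposed 1 h to 0.39–200 uM compound (0.5% DMSO, duplicates), then formaldehyde-fixed, permeabilized and immunostained for alpha-tubulin with Hoechst nuclei. Imaged by ArrayScan high-content analysis; bidirectional fit versus DMSO.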

Test [4] can be described thus: APR_HepG2_p53Act_1hr: Apredica 1-hour HepG2 Assay for p53 Activation (AID 2282671). The conditions noted are these: high-content imaging, actives raise or lower the signal. In outline: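 HepG2 cells treated 1 h with compound at 0.39–200 uM (10 concentrations, duplicate) in 0.5% DMSO. Formaldehyde-fixed, permeabilised cells immunostained for p53 with Hoechst 33342; high-content imaging, bidirectional fit versus DMSO.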

A short description of test [5]: APR_HepG2_MitoticArrest_1hr: Apredica 1-hour HepG2 Assay for Mitotic Arrest (AID 2282672). The conditions noted are these: high-content imaging, actives raise or lower the signal. The essentials:
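HepG2 cells exposed 1 hr to compounds at 0.39–200 uM (0.5% v/v DMSO final), then fixed in 3.7% formaldehyde and immunostained for phospho-histone H3 with Hoechst 33342. Mitotic arrest scored by automated fluorescence imaging, fitted bidirectionally versus DMSO.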

A short description of test [6]: APR_HepG2_P-H2AX_1hr: Apredica 1-hour HepG2 Assay for H2AX Phosphorylation (AID 2282673). The following applies: high-content imaging, actives raise or lower the signal. The essentials:
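HepG2 dosed 1 hr at 0.39-200 uM (0.5% DMSO final), duplicate. Fixed in 3.7% formaldehyde, Triton permeabilized, immunostained for phospho-histone H2A.x (1:200) with Hoechst 33342; ArrayScan 20x imaging, bidirectional fit vs DMSO.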

A short description of test [7]: APR_HepG2_MitoMass_1hr: Apredica 1-hour HepG2 Assay for Mitochondrial Mass (AID 2282674). The following applies: high-content imaging, actives raise or lower the signal. The essentials: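 HepG2 cells dosed 1 hr with 0.39-200 uM compound (0.5% DMSO), duplicate wells. Mitochondria stained with 250 nM MitoTracker Red CMXRos for 30 min before formaldehyde fixation, imaged at 20x by ArrayScan; bidirectional fit versus DMSO.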

Test [8] can be described thus: APR_HepG2_CellCycleArrest_24hr: Apredica 24-hour HepG2 Assay for Cell Cycle Arrest (AID 2282905).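 Also: cell cycle arrest scored as ratio of 2N to 4N nuclear DNA content.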 The conditions noted are these: imaging, actives raise or lower the signal. The essentials:
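Cell cycle arrest is scored from nuclear DNA content measured by high-content imaging of Hoechst 33342-stained HepG2 cells following 24-hour treatment at ten concentrations up to 200 uM, with DMSO as baseline.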

Test [9] in a line: APR_HepG2_NuclearSize_24hr: Apredica 24-hour HepG2 Assay for Nuclear Size (AID 2282907). The conditions noted are these: high-content imaging, actives raise or lower the signal. In outline: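 Compounds in DMSO (final 0.5%) were added to human HepG2 hepatoma cells at ten concentrations up to 200 uM for 24 hr. Fixed nuclei were stained with Hoechst 33342, and nuclear diameter was quantified from automated images.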

Test [10] in a line: APR_HepG2_CellLoss_24hr: Apredica 24-hour HepG2 Assay for Cell Loss (AID 2282908).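 As to AC50: fit in both directions so a hit may be cell loss or gain.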 The following applies: high-content imaging. The essentials:
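Cell number is quantified by fluorescence imaging of Hoechst 33342-stained nuclei following dosing at 0.39–200 uM in 0.5% DMSO. Curves are fitted in both directions from the DMSO baseline.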

Test [11] can be described thus: APR_HepG2_MicrotubuleCSK_24hr: Apredica 24-hour HepG2 Assay for Microtubule CSK Stabilty (AID 2282909). The conditions noted are these: HepG2 microtubule cytoskeleton imaging, actives raise or lower the signal. In outline: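 Steps: dose HepG2 for 24 h (0.39–200 uM, 0.5% DMSO); fix 30 min in 3.7% formaldehyde at room temperature; permeabilize; stain alpha-tubulin 60 min; image microtubule cytoskeleton at 20x. Signal change fitted in both directions relative to DMSO.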

Test [12] is described as follows: APR_HepG2_MitoticArrest_24hr: Apredica 24-hour HepG2 Assay for Mitotic Arrest (AID 2282910). The conditions noted are these: high-content imaging, actives raise or lower the signal. The essentials: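 Compounds are dosed onto HepG2 cells across ten concentrations up to 200 uM for 24 hr. Cells are then fixed in 3.7% formaldehyde, permeabilised, and labelled for phospho-histone H3 and nuclei; images are scored by cell cycle analysis and fitted bidirectionally relative to DMSO.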

Test [13] can be described thus: APR_HepG2_MitoMembPot_24hr: Apredica 24-hour HepG2 Assay for Mitochondrial Membrane Potential (AID 2282911). The conditions noted are these: imaging, actives raise or lower the signal. In outline:
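Mitochondrial membrane potential imaged via MitoTracker Red CMXRos (250 nM, 30 min pre-fixation) in fixed HepG2 cells with Hoechst nuclear identification. Ten concentrations 0.39–200 uM, 24 h treatment, 0.5% DMSO; CCCP as positive control.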

Test [14] is described as follows: APR_HepG2_MitoMass_24hr: Apredica 24-hour HepG2 Assay for Mitochondrial Mass (AID 2282912). The following applies: high-content imaging, actives raise or lower the signal. The essentials:
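The liver line HepG2 was dosed in duplicate across a 0.39–200 uM series, with final DMSO held at 0.5% v/v, and harvested at 24 hr. High-content imaging measured mitochondrial dye staining.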

Test [15] in a line: APR_HepG2_p53Act_24hr: Apredica 24-hour HepG2 Assay for p53 Activation (AID 2282913).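 Also: p53 protein immunofluorescence averaged per cell in HepG2 with Hoechst nuclei.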 The following applies: high-content imaging, actives raise or lower the signal. In outline:
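Fluorescence imaging of formaldehyde-fixed HepG2 cells labelled for p53 and with Hoechst, 24 h after dosing (0.39–200 uM, duplicate wells, 0.5% v/v DMSO). Signal fitted in both directions relative to DMSO.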

The nature of test [16]: APR_HepG2_NuclearSize_1hr: Apredica 1-hour HepG2 Assay for Nuclear Size (AID 2282670). The conditions noted are these: high-content imaging, actives raise or lower the signal. In outline: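 HepG2 cells dosed 1 hr with 0.39–200 uM compound (0.5% DMSO), formaldehyde-fixed, Hoechst 33342-stained and imaged at 20x; nuclear diameter from nuclear stain, fitted bidirectionally against DMSO.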

Test [17] is described as follows: APR_HepG2_StressKinase_1hr: Apredica 1-hour HepG2 Assay for Stress Kinase (AID 2282906). The conditions noted are these: HepG2 stress kinase (phospho-c-Jun) imaging, actives raise or lower the signal. In outline:
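HepG2 cells dosed 0.39-200 uM (0.5% DMSO) for 1 h, then formaldehyde-fixed. Stress kinase read by phospho-c-Jun immunofluorescence using high-content imaging; bidirectional fit vs DMSO.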

Test [18] is described as follows: APR_HepG2_CellCycleArrest_72hr: Apredica 72-hour HepG2 Assay for Cell Cycle Arrest (AID 2282914). The conditions noted are these: high-content imaging, actives raise or lower the signal. In outline: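 Read-out: nuclear DNA content from Hoechst 33342 high-content imaging (20x, six fields/well) after 3.7% formaldehyde fixation, fitted bidirectionally against DMSO. Treatment was 72 h in HepG2, ten concentrations 0.39–200 uM, duplicate, 0.5% DMSO.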

Test [19] can be described thus: APR_HepG2_MitoMembPot_1hr: Apredica 1-hour HepG2 Assay for Mitochondrial Membrane Potential (AID 2282675). The conditions noted are these: imaging, actives raise or lower the signal. The essentials: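 HepG2 cells dosed 1 hour with 0.39–200 uM compound in duplicate, 0.5% DMSO final. MitoTracker Red CMXRos (250 nM, 30 min) loaded before formaldehyde fixation; fluorescence quantified by high-content imaging, bidirectional fitting versus DMSO.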

For the compound `CS(=O)(=O)c1cc(C(F)(F)F)ccc1C(=O)c1cnoc1C1CC1`, the compound was called inactive in test [1], in [2], in [3], in test [4], in test [5] and in [6]. The result in test [7], in test [8], in test [9], in [10], in test [11] and in test [12] was inactive. In addition, the result in test [13], in [14] and in test [15] was inactive.
For the compound `CN/C(=N\[N+](=O)[O-])NCc1cnc(Cl)s1`, the compound was classed as inactive in test [1], in test [2], in test [3], in [4], in [5] and in test [6]. For the same compound, the call in test [8], in test [9], in test [10], in test [11], in test [12] and in test [13] was inactive. For the same compound, the result in test [14] and in [15] was inactive.
Regarding `CCCCC(C#N)(Cn1cncn1)c1ccc(Cl)cc1` (configuration not stated), the outcome in test [1], in [2], in test [3], in test [16], in test [4] and in test [5] was inactive. Besides, the compound was called inactive in test [6], in test [7], in test [8], in [9], in test [10] and in [11]. In addition, the call in test [12], in test [13], in [14] and in test [15] was inactive.
The AC50 is the concentration giving half of the maximal activity seen. As for `Cc1ccc(N=CN(C)C=Nc2ccc(C)cc2C)c(C)c1`, the compound was called inactive in test [1], in test [2], in [3], in test [4], in test [5] and in test [6]. The compound was classed as inactive in [7], in [8], in test [9], in [11], in [12] and in test [14]. Besides, the call in [15] and in test [18] was inactive. Moreover, the AC50 in test [17] is 75.4 µM (active); in [10], 117 µM (active); in test [13], 44.7 µM (active).
Regarding `CCOc1cc(C(C)(C)C)ccc1C1COC(c2c(F)cccc2F)=N1` (configuration not stated), the outcome in [1], in [2], in [3], in [5], in test [6] and in test [8] was inactive. Besides, the compound was called inactive in [9], in test [10], in test [11] and in test [12]. Moreover, the AC50 in test [13] is 93.3 µM (active).
As to `COC(=O)c1c(C(F)F)nc(C(F)(F)F)c(C2=NCCS2)c1CC(C)C`, the compound was classed as inactive in test [1], in [2], in test [3], in test [4], in [5] and in test [6]. In addition, the call in [7], in [8], in [9], in test [10], in test [12] and in [13] was inactive. For the same compound, the result in test [14], in [15] and in [18] was inactive. Further, the AC50 in test [11] is 91.6 µM (active).
Turning to `COCC(=O)N(c1c(C)cccc1C)C(C)C(=O)OC` (configuration not stated), the outcome in test [1], in test [2], in test [3], in [4], in [5] and in test [6] was inactive. In addition, the call in test [7], in test [19], in [8], in test [9], in test [10] and in test [11] was inactive. Also, the result in test [12], in test [13], in [15] and in [18] was inactive.
As to `Nc1c(Cl)c(Cl)nc(C(=O)O)c1Cl`, the outcome in test [1], in [2], in test [3], in test [16], in [4] and in test [5] was inactive. Further, the result in test [6], in test [7], in test [19], in [8], in test [9] and in test [10] was inactive. The result in test [11], in test [12], in test [13] and in test [15] was inactive.
Take `CCN(CC)c1nc(C)cc(OP(=S)(OC)OC)n1`: the result in test [1], in test [2], in test [3], in test [4], in [5] and in test [6] was inactive. Moreover, the compound was called inactive in test [19], in [8], in [9], in test [10], in test [11] and in [12]. The compound was called inactive in test [13], in test [14], in test [15] and in test [18].
